TCR activator: activators of T cell receptors | primary human leukocytes, anti-CD3, IL-2 HTRF, 48 h | Potency, µM (series often up to 9.22 µM), actives largely listed as activators | 330,000 tested, under 10 active
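TCR engagement came from a-CD3 beads alone, with compounds added to primary human leukocytes for 48 hr. Secreted IL-2 bridged europium cryptate- and d2-labelled anti-IL-2 antibodies, giving FRET emission at 665nm after 320nm excitation.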
MmCpn inh: M. maripaludis TRiC chaperonin inhibition | purified Mm-Cpn ATPase, ADP Transcreener TR-FRET | Potency, µM (series often up to 76.9 µM), usual class: inhibitors | actives 0.031% (n = 330,000); note: nearly all actives have a fitted effect of over 80% in size
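Compound-treated chaperonin, 25 nM final, turns over 10 uM ATP at 37°C for 30 min following a 10 min preincubation; ADP generated competes with ADP-d2 for Eu-cryptate antibody, lowering FRET.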
TSHR antagonist: human thyrotropin receptor antagonism; AID 504810; actives 0.2% (n = 330,000); activity change, negative = inhibition, % at 11.5 µM; TSHR-expressing cells, TSH-stimulated cAMP HTRF, 2 h; active compounds read low;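 active = activity change below a set negative limit, meaning inhibition stronger than a set level, cut at about -70% in these data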
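Freshly harvested TSHR cells receive pin-tooled compound, then EC80 TSH at 4nM final. After 2 hours at 37 deg C, antibody in lysis buffer and cAMP-d2 are added; 30 minutes at ambient temperature precede the HTRF read.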
CCT modulator: modulators of cytosolic chaperonin (CCT/TRiC) activity. actives 0.3% (n = 360,000). activity change, % (concentration not given with the values), hits read low. purified chaperonin ATPase assay, HTRF ADP detection, 30 min; in the data active = activity change below about -30%
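TRiC (40 or 20 nM final, by batch activity) in 30 mM Tris pH 7.4, 100 mM KCl, 5 mM MgCl2, 1 mM DTT was treated with compound at 76 uM single dose, then 10 uM ATP, 30 min at 37 °C. ADP was read by HTRF Transcreener.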
B2AR arrestin: beta2AR (human) beta-arrestin recruitment activity. P07550. beta-arrestin recruitment to beta2AR, cell-based reporter. Potency, µM (titrated, usually from 46.1 µM), actives largely listed as activators. actives 0.02% (n = 330,000). AID 492947; note: nearly all actives have a fitted effect of over 65% in size
Target sequence (P07550 whole entry, looked up): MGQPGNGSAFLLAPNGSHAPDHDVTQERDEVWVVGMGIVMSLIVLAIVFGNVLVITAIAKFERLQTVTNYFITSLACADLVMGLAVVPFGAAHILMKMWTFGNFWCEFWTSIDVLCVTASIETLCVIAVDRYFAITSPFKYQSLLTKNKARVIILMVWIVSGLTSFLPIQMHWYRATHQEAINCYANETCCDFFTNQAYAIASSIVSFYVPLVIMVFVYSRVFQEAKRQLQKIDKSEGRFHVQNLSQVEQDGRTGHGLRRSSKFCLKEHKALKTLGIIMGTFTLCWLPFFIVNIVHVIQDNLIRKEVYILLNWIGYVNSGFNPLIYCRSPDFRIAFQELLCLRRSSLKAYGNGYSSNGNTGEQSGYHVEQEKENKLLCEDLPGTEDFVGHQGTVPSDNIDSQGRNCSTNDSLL
A number is an active result; i = inactive; nt = no result shown. The list is not random: actives were taken first. Their share in the collection is about 0.5%. Unless noted, calls come from the whole dose curve; as a rule, active = well fitted curve in the direction sought with a large enough effect; inconclusive = small, poorly fitted or top-dose-only effect, or another doubt; inactive = no such curve, though single readings can be large; an effect the other way counts as inactive or inconclusive.

SMILES | TCR activator | MmCpn inh | TSHR antagonist | CCT modulator | B2AR arrestin
COc1ccc(S(=O)(=O)NCCc2cn3nc(C)c(C)nc3n2)cc1F | i | i | -88 | i | i
CCN(CC)c1nc(N)c(C#N)c(CC#N)c1C#N | i | nt | nt | i | nt
Cc1ccc(NC(=O)CCC(=O)NNC(=O)C(C)(C)C)c(C)c1 | i | i | i | -92.3 | i
O=c1c2ccccc2oc2cc(-c3ccc4cc[nH]c4c3)ccc12 | i | i | i | -44 | i
CCCc1cc(=O)oc2cc(C)cc(OCC(=O)NC(Cc3ccc(Cl)cc3)C(=O)O)c12 (configuration not stated) | i | i | i | i | i
COc1cc(/C=C2\SC(c3ccc(C)cc3)=NC2=O)cc(OC)c1OC | i | i | i | -64 | i
COc1ccc2[nH]c3c(c2c1)CCN1C(=O)C(CC(=O)NCCC2=CCCCC2)C[C@H](C(=O)N(C(C)C)C(C)C)[C@@]31C (some centres not stated) | i | i | i | i | i
CCOc1ncccc1C(=O)Nc1nnc(C)s1 | i | i | i | i | i
CN(NC(=O)c1ccco1)c1nc2ccccc2nc1C(F)(F)F | i | i | -76.1 | i | i
CC(=O)Nc1ccc(NC(=O)Nc2ccc(C)cc2C)cc1 | i | i | i | i | i
Cn1nc(C(F)(F)F)c(-c2cccc(C(F)(F)F)c2)c1NC(=O)CSCC(=O)O | i | i | -74 | i | i
Cc1ccccc1C(=O)NN(C)c1nc2ccccc2nc1C(F)(F)F | i | i | i | i | i
CC(=O)c1c(O)cc(O)c(C(C)=O)c1O | i | i | -94.3 | i | i
COc1ccc(/C=N/Nc2nc(N3CCCC3)nc(N3CCCC3)n2)cc1O | i | i | i | i | i
CCOc1ccc(NC(=O)c2csc3c2CCCC3)cc1 | i | i | i | i | i
Cc1c(O)ccc(C(=O)CN2CCN(Cc3ccccc3)CC2)c1O | i | i | i | -56.5 | i
Nc1ccc(-c2nc3cc(N)ccc3s2)cc1 | i | i | i | -41.5 | i
CCn1c(C)nc2cc(S(=O)(=O)C(F)(F)C(F)C(F)(F)F)ccc21 (configuration not stated) | i | i | i | -48 | i
COc1ccc(S(=O)(=O)N2CCCCC2)cc1NC(=O)COC(=O)c1ccco1 | i | i | nt | i | i
O=C(NCC1CCCN(C(=O)c2cccc(C(F)(F)F)c2)C1)c1ccc(F)cc1 (configuration not stated) | i | i | -132 | i | i
COc1cccc(C(CCc2cc(OC)c(OC)c(OC)c2)NC(C)=O)c1 (configuration not stated) | i | nt | nt | -73.8 | nt
Cc1cccc(CS(=O)(=O)c2ncc(Cl)c(C(=O)Nc3nnc(C(C)C)s3)n2)c1 | i | i | -73.7 | i | i
CC(=O)c1cccc(NS(=O)(=O)c2ccc(N/C=C\C(=O)c3ccc(F)cc3)cc2)c1 | i | i | i | i | i
CC[C@]1(C(=O)OC)[C@H]2C(=O)N(C)C(=O)[C@H]2[C@H]2CN=C(SCc3ccccc3)N21 | i | i | i | i | i
COc1cccc(C(=O)Nc2ccc(NC(=O)C3CCCCC3)nc2)c1 | i | i | -103.0 | i | i
SMILES | TCR activator | MmCpn inh | TSHR antagonist | CCT modulator | B2AR arrestin
Cn1c(N)c(C(=O)COC(=O)CCOc2ccc(C(C)(C)C)cc2)c(=O)n(C)c1=O | i | i | i | i | i
COc1ccc(NC(=O)c2cc(S(=O)(=O)N3CCOCC3)cn2C)c(OC)c1 | i | i | i | i | i
COc1ccc(CCN(C)C2CCCN(C(=O)CCSC)C2)cc1OC (configuration not stated) | i | i | i | i | i
Cc1ccccc1CS(=O)(=O)Cc1ccc(C(=O)NC2CCCC2)o1 | i | i | i | i | i
CCOc1ccccc1NC(=O)c1nc(S(=O)(=O)Cc2cccc(C)c2)ncc1Cl | i | i | -82.8 | i | i
CC(C)c1nnc(NC(=O)c2nc(S(=O)(=O)Cc3ccc(F)cc3)ncc2Cl)s1 | i | i | -75.1 | i | i
Fc1cccc(Cl)c1CNCc1cccnc1 | i | i | -106.5 | i | i
CC(C)[C@@H]1Cc2[nH][nH]c(=O)c2[C@H](CCc2ccccc2)O1 | nt | nt | nt | i | nt
COc1ccc(CCNC(=O)C/C(C)=N/NC(=O)C2CCCCC2)cc1OC | i | i | i | -60 | i
CCOc1ccccc1CNS(=O)(=O)c1cc(-c2cc(C)no2)ccc1OC | i | i | i | i | i
Cc1occc1C(=O)N(Cc1nc(-c2ccccc2)no1)C(C)C | i | i | i | -72.2 | i
O=C(NCCCl)Nc1ncn[nH]1 | i | nt | nt | i | nt
Cc1cccc2c1-c1sc(C(=O)Nc3cccnc3)cc1CO2 | i | i | i | i | i
COc1cc(C(=O)Nc2ccc(NC(=O)C3CCCCC3)nc2)cc(OC)c1OC | i | i | i | i | i
Cc1ccc2nc(N3CCC(C(=O)NC4CCCCC4)CC3)sc2c1 | i | i | i | i | i
S=c1[nH]nc(-c2cccc(Br)c2)o1 | i | 31.6µM | i | i | i
Cc1ccc(-c2c(C(=O)N/N=C/c3c[nH]c4ccccc34)nnn2-c2nonc2N)cc1 | i | i | i | -74 | i
CC(NC(=O)Cc1ccc(F)cc1)c1ccccc1 (configuration not stated) | i | i | i | i | i
CN(C)C(CNC(=O)c1cccc(S(=O)(=O)N2CCN(c3ccccc3)CC2)c1)c1ccccc1 (configuration not stated) | i | nt | nt | -46 | nt
COc1ccc(NC(=O)/C=C/C(=O)O)cc1Cl | i | 6.31µM | i | i | i
CN(C)C(CNC(=O)c1cccc(S(=O)(=O)N(C)C)c1)c1ccccc1 (configuration not stated) | i | i | i | i | i
O=C(N/N=C/c1c[nH]c2ccccc12)c1cccs1 | i | i | i | -40 | i
CCOc1ccc(/C=N/OCC(=O)Nc2cc(S(=O)(=O)N3CCOCC3)ccc2OC)cc1 | i | nt | nt | -84 | nt
CCCNC(=O)Nc1ccc(C)cc1C | i | i | i | -45.3 | i
CCN(Cc1nc(-c2ccccc2)no1)C(=O)c1ccoc1C | i | i | i | i | i
CC(=O)c1cccc(NC(=O)N2CCOCC2)c1 | i | i | i | i | i
COC(=O)c1cccc(NC(=O)c2ccc(OC)c(Cl)c2)c1 | i | i | i | -77.5 | i
CC(C)C(=O)N1CCN(c2ccccc2NC(=S)NC(=O)Cc2ccccc2)CC1 | i | nt | nt | i | nt
COc1cc(/C=C2\SC(c3ccccc3)=NC2=O)cc(Cl)c1O | i | i | i | -43 | i
Cc1c(NC(=O)c2ccc(C(C)(C)C)cc2)cccc1[N+](=O)[O-] | i | i | i | i | i

Screens as filed in PubChem.
